Source: PubChem (National Center for Advancing Translational Sciences (NCATS))
This is one part of a sample in which hits are shown more often than they occur.
Gal4-VP16 FLuc – counter-screen for ROR gamma inhibitors: Gal4-VP16 reporter; 3.5% of 310,000 active; AID 2546; Drosophila S2 Gal4-VP16 UAS-luciferase, luminescence, 20 h; Potency, µM (doses to about 53.6 µM), inactives show at the top dose activity, negative = inhibition, most hits filed as inhibitors;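 also: Gal4-VP16 expression switched on by copper sulfate through the metallothionein promoter; potency is read from the fitted curve at half-maximal effect; % is scaled to controls: 0 for no effect and ±100 for the full control effect; nearly all actives have a fitted effect of over 50% in size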
Integrin act MD – activators of alpha7 integrin expression for muscular dystrophy. AID 624291. alpha7betagal myoblasts, beta-gal FDG fluorescence, 48 h. 0.064% of 350,000 active. Potency, µM (top dose mostly 38.3 µM), for the others: top-dose activation, actives largely listed as activators;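 also: potency is read from the fitted curve at half-maximal effect; 100% = response of the positive control SU9516; nearly all actives have a fitted effect of over 60% in size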
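alpha7betagal+/- myoblasts (passage 13, 250/well) treated 48 h at 37C with compounds at 1:260 dilution of DMSO stock. Lysed, then beta-galactosidase activity read as FDG fluorescence (ex 480/em 540) after 30 min, with pre-read for autofluorescence.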
Giardia killer – kills Giardia lamblia | Giardia lamblia trophozoite viability | activity change, % at 7.66 µM, hits read low | 0.15% of 340,000 active; in the data active = activity change below about -80%; inconclusive = between about -30% and that limit;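 also: parasites exposed to compound for two days anaerobically before the ATP read; % is scaled to controls: 0 for no effect and ±100 for the full control effect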
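Trophozoites 100 cells/well + cpd; 48 hrs, 37 deg C, anaerobic. ATPLite 1-Step added, 15-30 min RT, luminescence read (ATP-based viability).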
ERG-DNA inh – inhibitors of human ERG Ets domain-DNA interaction. 0.028% of 370,000 active. P11308. fluorescence polarization, His-ERG Ets domain / labelled DNA. Potency, µM (series often up to 76.9 µM), inactives show at the top dose FP activity, negative = inhibition, actives largely listed as inhibitors. AID 624246; active = well fitted inhibition curve with a large enough effect in the polarisation, with a control signal flat; inconclusive = small, poorly fitted or top-dose-only effect, or effect the other way, or a change in a side signal; inactive = no such curve, though single readings can be large or run the other way; the % refers to the polarisation;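 also: polarization taken with two DNA probes labelled with fluorescein and Texas red; potency is read from the fitted curve at half-maximal effect; % of control where 0% means no effect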
Target sequence (P11308 whole entry, looked up, the tested form may be a part): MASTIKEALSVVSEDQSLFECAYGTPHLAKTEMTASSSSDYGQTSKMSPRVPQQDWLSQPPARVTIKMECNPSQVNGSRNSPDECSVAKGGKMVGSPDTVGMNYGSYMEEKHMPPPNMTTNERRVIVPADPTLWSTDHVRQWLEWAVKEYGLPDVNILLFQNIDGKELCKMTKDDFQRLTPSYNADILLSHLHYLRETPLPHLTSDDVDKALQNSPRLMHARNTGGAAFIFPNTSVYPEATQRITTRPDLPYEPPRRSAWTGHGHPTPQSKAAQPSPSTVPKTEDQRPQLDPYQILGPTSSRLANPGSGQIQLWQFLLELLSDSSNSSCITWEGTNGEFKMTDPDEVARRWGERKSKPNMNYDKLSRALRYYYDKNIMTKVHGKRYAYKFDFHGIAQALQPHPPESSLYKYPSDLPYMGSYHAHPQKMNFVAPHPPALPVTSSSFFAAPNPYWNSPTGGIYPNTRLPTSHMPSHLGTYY
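His-tagged ERG Ets domain (1 uM in the protein solution; 300mM KCl, 50mM Tris-HCl, 1mM EDTA, 1mM DTT, pH 7.5) received compound, then a probe mix of 5 nM fluorescein-DNA and 100nM Texas-615-DNA. Fluorescence polarization was read for both dyes.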
RORgamma inh – inhibitors of mouse ROR gamma transcriptional activity; Drosophila S2 Gal4-RORgamma UAS-luciferase reporter, 20 h; Potency, µM (highest dose often 53.6 µM), without a hit: top-dose activity change, negative = inhibition, actives largely listed as inhibitors; 5.4% of 310,000 active; P51450; also: potency is read from the fitted curve at half-maximal effect; % is scaled to controls: 0 for no effect and ±100 for the full control effect; nearly all actives have a fitted effect of over 60% in size
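Luminescence from a UAS-regulated Photinus luciferase reporter in stably transfected Drosophila Schneider cells is measured; decreased signal marks ROR gamma inhibition. Fusion expression is induced by 700 uM copper sulfate for 20 hr.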
* = called active by the depositor; ? = inconclusive; / = no result shown; [ ] = dose if it differs, or a comment. Unless noted, calls follow the shape of the dose curve; as a rule, active = well fitted curve in the direction sought with a large enough effect; inconclusive = small, poorly fitted or top-dose-only effect, or another doubt; inactive = no such curve, though single readings can be large; an effect the other way counts as inactive or inconclusive.

SMILES | Gal4-VP16 FLuc | Integrin act MD | Giardia killer | ERG-DNA inh | RORgamma inh
COc1ccc(NC(=O)c2cc3cccc(OC)c3oc2=Nc2ccc(C(=O)O)cc2)cc1OC | ? | 19% | 10 | -3% | 0.45µM*
CC(=O)N1CCN(C(=S)NC(=O)c2ccc(S(=O)(=O)N3CCOCC3)cc2)CC1 | -4% | 16% | 6 | / | 23%
CCOc1ccc(-n2ccnc2SCC(=O)Nc2nnc(CC)s2)cc1 | 4% | -2% | -6 | -5% | 10µM*
Cc1nc2ccccn2c1C(=O)/C=C/c1cccc([N+](=O)[O-])c1 | 18%[10 µM] | -51% | 5 | 3% | 8%
COc1cc2c(cc1OC)C(C)=NC1(CCCCC1)C2 | -4% | -13% | 14 | 7% | 1%
COc1cc2[nH]c(=S)nc(NCCCOC(C)C)c2cc1OC | ? | 13% | 6 | 2% | 16µM*
O=C(/C(=C(\O)c1ccccc1)c1ncc[nH]1)c1ccccc1 | ? | 4% | -9 | -3% | 13µM*
Cc1ccc2nc(Nc3nc(-c4ccccc4)cc(=O)[nH]3)nc(C)c2c1 | 13µM* | -30% | 1 | -1% | ?
C=Cc1ccc(COc2ccc3oc(-c4ccccc4)c(C(=O)OCC)c3c2)cc1 | / | / | / | 5% | /
COc1ccc(O)c(/C=N/n2c(-c3ccco3)csc2=Nc2cccnc2)c1 | -26% | 16% | 6 | -3% | -20%
O=C(N/N=C/c1c[nH]c2ccc(Br)cc12)c1ccncc1 | ? | 13% | -2 | 2% | 13µM*
O=C(c1ccccc1)C(CCC(CN1CCOCC1)C(=O)c1ccccc1)CN1CCOCC1 (centres undefined) | 7.9µM* | -59% | 4 | -11% | ?
CCN=c1scc(-c2ccccc2)n1/N=C/c1ccccn1 | 7.9µM* | -9% | ? | -2% | 4.5µM*
Cc1nnc(C)n1/N=C/c1cc(Br)cc(Br)c1O | ? | -23% | 3 | 6% | ?
CC1(CC(=O)N/N=C/c2cc(Br)c(O)cc2O)OCCO1 | -15% | 9% | 14 | / | 10µM*
COC(=O)NC(c1cccs1)C(C(C)=O)C(=O)OC (centres undefined) | -6%[10 µM] | / | / | / | 1%[10 µM]
COc1ccc(/C=N/NC(=O)c2ccc(N(C)S(=O)(=O)c3ccccc3)cc2)c(OC)c1 | -5% | 13% | -21 | -8% | 10µM*
COc1ccc(CCNC(=O)c2cnc3sc(N4CCCC4)nn3c2=O)cc1OC | / | / | / | 1% | /
OCC(CO)(CO)N=Cc1c(O)ccc2ccccc12 | -6% | 0% | 1 | -4% | -17%
CCCCN1C(N)=NC[C@@H]1c1ccccc1 | / | 19% | -6 | 11% | /
Cc1ccccc1S(=O)(=O)Cc1ccc(C(=O)N2CCN(c3ccccc3F)CC2)o1 | 3% | 2% | 2 | 8% | 9%
O=C(O)CCC(=O)c1ccc2c(c1)OCCCO2 | -2% | 14% | 10 | -2% | ?
CCOC(=O)/C(O)=C(\C#N)c1nc2ccccc2[nH]1 | -6% | -5% | -6 | -1% | ?
COc1ccc(OCC(=O)Nc2nc3ccccc3[nH]2)cc1 | 7% | 23% | -12 | 4% | 0.79µM*
CCN(CC)c1ccc(/C=N/NC(=O)c2nnn(-c3nonc3N)c2C(C)C)c(O)c1 | 5µM* | -23% | 11 | -9% | 3.5µM*
SMILES | Gal4-VP16 FLuc | Integrin act MD | Giardia killer | ERG-DNA inh | RORgamma inh
CCN(CC)CCNC(=S)Nc1ccc(Cl)cc1 | -2% | 5% | 1 | 9% | -29%
CCn1c(CSCc2ccccc2)n[nH]c1=S | ? | 3% | -13 | 2% | 4µM*
Cc1c(C(=O)N2CCCCC2)c(S(=O)(=O)Nc2cccc(Br)c2)c(C)n1C | 0% | 10µM* | -16 | 6% | 18%
O=C(Nc1ccc(O)c(-c2nc3ccccc3o2)c1)C1(c2ccc(Br)cc2)CCCC1 | 5.6µM* | 1% | -2 | -10% | 6.3µM*
C/C(=N\Nc1cc(N2CCCCC2)nc(C)n1)c1ccc(Br)cc1 | 6.3µM* | -57% | ? | -2% | ?
CC(=O)c1ccccc1NC(=O)COC(=O)c1ccc2c(c1)nc(C)n2-c1ccccc1 | -9% | / | / | / | -6%
CC(=O)Nc1cccc(NC(=O)COC(=O)CO/N=C(\C)c2ccc3c(c2)OCO3)c1 | -17% | 20% | -1 | -5% | 0%
C=CCn1c(-c2cccnc2)n[nH]c1=S | -9% | 24% | -16 | -13% | 13%
Cc1ccc(NC(=S)Nc2ccc(F)cc2)cc1C | 7.1µM* | 1% | 14 | 1% | 7.1µM*
COc1ccc(NC(=S)NC(=O)/C=C/c2ccco2)c(OC)c1 | 13µM* | 17% | 1 | 5% | 13µM*
Cc1ccc(-c2n[nH]c(=S)n2/N=C/c2ccncc2)cc1 | ? | 10% | -2 | 2% | 11µM*
O=C(O)c1cc2ccccc2c(N=Nc2cccnc2)c1O | -6% | -29% | -82* | 3% | ?
Oc1cccc(C(Nc2nccs2)c2ccc3cccnc3c2O)c1 (centres undefined) | 3.5µM* | -4% | 5 | 2% | 1.4µM*
COc1ccc2c(c1)CC/C2=N\OC(=O)c1ccccc1C | ? | ? | 18 | -7% | 4µM*
COc1ccc(C2SCCN2C(=S)Nc2cccc(Cl)c2)cc1 (centres undefined) | ? | -7% | -11 | / | ?
CC(=O)N(C)c1ccc(NC(=S)NC(=O)/C=C/c2ccco2)cc1 | -29% | -24% | -22 | -1% | 10µM*
COc1ccc(C)cc1NC(=O)CCN1CC(C)OC(C)C1 (centres undefined) | -9% | -7% | -10 | -5% | -10%
Cc1nnc(NC(=O)c2ccccc2-c2ccccc2C(=O)O)s1 | -2% | 7% | -9 | 0% | 15%
O=C(N/N=C/CCc1ccccc1)c1ccc(CN2c3cccc4cccc(c34)S2(=O)=O)cc1 | ? | 4% | 2 | -5% | 11µM*
CCOC(=O)c1ccc2[nH]c(C)c(C)c2c1 | / | 12% | -4 | -5% | /
CCCCn1nnc(NC(=O)c2ccc(-c3ccccc3[N+](=O)[O-])o2)n1 | -6% | 2% | 2 | -5% | 9%
O=C(Cc1csc(Nc2nc(=S)[nH]c3ccccc23)n1)N1CCN(c2cccc(C(F)(F)F)c2)CC1 | 7.1µM* | -5% | 12 | -6% | 0.63µM*
COc1ccc(-c2ccc(OC)c(C3C4C=CCCC4(C)C(=O)N3Cc3ccccc3)c2)cc1OC (centres undefined) | -19% | / | -22 | / | 44%
CC1=Nc2ccc3ccccc3c2C1(C)C | -23% | 10% | -7 | -12% | 7.9µM*
O/N=C/c1cn(-c2ccccc2)nc1-c1cccnc1 | 1% | -6% | 4 | -2% | 12%
CC(C)c1ccc(NC(=S)NCc2ccc3c(c2)OCO3)cc1 | ? | -22% | 11 | -8% | 13µM*
